The source of these data is PubChem BioAssay (NCATS).

Structures are written as SMILES. A number with no mark means an inactive call. Inconclusive results are not listed. Activity calls are given as the source filed them. Unless noted, the call rests on the fitted dose curve; in most records, active means well fitted curve in the direction sought with a large enough effect; inconclusive means small, poorly fitted or top-dose-only effect, or another doubt; inactive means no such curve, though single readings can be large; an effect the other way counts as inactive or inconclusive.

Assay [1] in a line: qHTS for Inhibitors of the vitamin D receptor (VDR): Hit Validation using a Texas Red Assay (AID 602201). Further: potency means the concentration at half of the fitted maximal effect. The method, boiled down: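 After a 2-hour room-temperature incubation, polarization of Texas-Red emission was read (Ex 595 nm/Em 615 nm). Final mix contained 7 nM Texas Red, 1.5 uM VDR-LBD and LG19078.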
Assay [2] concerns the target Rap guanine nucleotide exchange factor 3 (Homo sapiens) (UniProt O95398). Kind of assay: Confirmatory qHTS for antagonist of cAMP-regulated guanine nucleotide exchange factor 3 (EPAC1) (AID 1645880). Further: nearly all actives have a fitted effect of over 55% in size. Further: potency means the concentration at half of the fitted maximal effect.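 On activity, negative = inhibition: plate controls were DMSO only for no effect and full effect of the ATA control for full effect.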 The settings on record: EPAC1 Rap1B-BODIPY-GDP exchange, fluorescence; activity, negative = inhibition: at 115 µM (top of the series). The essentials: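 Released BODIPY-GDP fluoresces less than Rap1-bound BODIPY-GDP; the signal is followed at 480/540 nm at 5-min intervals over 30 min, after 5 min at room temperature. Reactions contain 100 nM EPAC1, 250 nM RAP1B-BODIPY-GDP and 50 uM GDP; results are normalized to ATA and DMSO.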
In general terms: qHTS replaces the single test concentration by a dilution series.

In assay [3] the target is Rap guanine nucleotide exchange factor 4 (Homo sapiens) (UniProt Q8WZA2). Nature of the assay: Confirmatory qHTS for antagonist of cAMP-regulated guanine nucleotide exchange factor 4 (EPAC2) (AID 1645885). Further: nearly all actives have a fitted effect of over 25% in size. Further: potency means the concentration at half of the fitted maximal effect.
Sequence of Rap guanine nucleotide exchange factor 4 (Homo sapiens) (Q8WZA2 whole entry, looked up): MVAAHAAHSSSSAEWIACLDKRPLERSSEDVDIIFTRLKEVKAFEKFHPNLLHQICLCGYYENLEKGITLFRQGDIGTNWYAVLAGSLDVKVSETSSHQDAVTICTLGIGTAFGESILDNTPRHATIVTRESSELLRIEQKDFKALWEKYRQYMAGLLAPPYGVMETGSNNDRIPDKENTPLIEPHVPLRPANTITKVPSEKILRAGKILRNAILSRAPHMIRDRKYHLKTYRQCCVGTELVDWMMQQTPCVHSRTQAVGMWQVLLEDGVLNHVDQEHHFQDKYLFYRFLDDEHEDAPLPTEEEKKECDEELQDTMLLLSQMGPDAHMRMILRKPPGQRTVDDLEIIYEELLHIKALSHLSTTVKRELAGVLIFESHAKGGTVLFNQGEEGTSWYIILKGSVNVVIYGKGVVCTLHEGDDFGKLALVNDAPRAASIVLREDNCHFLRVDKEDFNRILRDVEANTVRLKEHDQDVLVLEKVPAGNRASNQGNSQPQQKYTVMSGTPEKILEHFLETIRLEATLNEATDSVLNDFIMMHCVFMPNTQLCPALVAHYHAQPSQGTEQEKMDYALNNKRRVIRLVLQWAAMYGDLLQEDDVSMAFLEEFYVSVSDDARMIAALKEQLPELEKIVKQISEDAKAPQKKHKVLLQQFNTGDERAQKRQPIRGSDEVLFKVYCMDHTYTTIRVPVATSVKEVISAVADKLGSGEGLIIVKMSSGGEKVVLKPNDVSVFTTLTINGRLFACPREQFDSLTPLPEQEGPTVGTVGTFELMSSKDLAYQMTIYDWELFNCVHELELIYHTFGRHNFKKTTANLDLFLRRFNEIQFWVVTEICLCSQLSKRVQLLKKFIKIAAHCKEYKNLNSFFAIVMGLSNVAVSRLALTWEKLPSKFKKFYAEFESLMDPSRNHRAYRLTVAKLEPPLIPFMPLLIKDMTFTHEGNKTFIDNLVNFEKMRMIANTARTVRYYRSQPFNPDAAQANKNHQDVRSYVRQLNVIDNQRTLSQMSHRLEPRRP
The target in assay [4] is Rap guanine nucleotide exchange factor 3 (Homo sapiens) (UniProt O95398). Kind of assay: Counterscreen qHTS for antagonist of cAMP-regulated guanine nucleotide exchange factor 3 (EPAC1) (AID 1645888). Further: % of control where 0% means no effect. The method, boiled down: (§1)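 Rap1B-BODIPY-GDP 250 nM + GDP 50 uM; cpds 7-pt, final 9.74 nM–152 uM (activator mode) or from 7.32 nM upwards (inhibitor mode); RT; FI 480/540 nm at 5 and 30 min, then ± cAMP, reread.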
Sequence of Rap guanine nucleotide exchange factor 3 (Homo sapiens) (O95398 whole entry, looked up): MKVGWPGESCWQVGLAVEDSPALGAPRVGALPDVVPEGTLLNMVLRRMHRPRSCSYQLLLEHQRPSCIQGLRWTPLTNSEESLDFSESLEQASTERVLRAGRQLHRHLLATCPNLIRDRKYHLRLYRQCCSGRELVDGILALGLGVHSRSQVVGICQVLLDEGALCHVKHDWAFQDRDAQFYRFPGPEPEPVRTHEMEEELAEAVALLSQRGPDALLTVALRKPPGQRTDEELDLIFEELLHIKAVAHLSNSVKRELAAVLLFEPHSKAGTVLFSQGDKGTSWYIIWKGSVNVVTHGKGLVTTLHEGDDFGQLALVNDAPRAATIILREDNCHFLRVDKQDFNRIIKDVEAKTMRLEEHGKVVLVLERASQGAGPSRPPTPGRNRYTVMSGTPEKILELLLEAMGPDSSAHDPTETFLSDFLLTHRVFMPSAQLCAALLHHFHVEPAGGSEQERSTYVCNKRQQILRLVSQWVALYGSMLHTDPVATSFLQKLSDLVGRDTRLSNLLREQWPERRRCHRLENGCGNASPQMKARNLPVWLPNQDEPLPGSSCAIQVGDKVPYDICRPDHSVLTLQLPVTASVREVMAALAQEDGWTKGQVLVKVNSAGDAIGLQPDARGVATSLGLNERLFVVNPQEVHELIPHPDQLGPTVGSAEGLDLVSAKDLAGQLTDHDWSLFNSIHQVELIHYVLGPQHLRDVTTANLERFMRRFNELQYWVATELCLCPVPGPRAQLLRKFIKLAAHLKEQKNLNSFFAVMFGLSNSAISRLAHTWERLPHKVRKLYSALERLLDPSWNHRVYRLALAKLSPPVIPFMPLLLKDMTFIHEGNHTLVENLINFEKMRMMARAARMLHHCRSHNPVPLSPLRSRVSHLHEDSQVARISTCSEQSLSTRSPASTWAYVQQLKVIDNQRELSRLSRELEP
For orientation: The purpose of a counterscreen is to sort out artefacts and off-target activity.

The target in assay [5] is Lysosomal acid glucosylceramidase (Homo sapiens) (UniProt P04062). Kind of assay: Glucocerebrosidase-p2 (AID 348; in the data active means potency below about 10 µM; further: potency means the concentration at half of the fitted maximal effect). Conditions: purified GBA, blue fluorogenic substrate, 40 min. The essentials:
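Normal human glucocerebrosidase (0.2 nM) with blue fluorogenic substrate (80 uM final) in citrate/phosphate pH 5.9 with 10mM sodium taurocholate, 0.01% tween-20; 40 min RT, NaOH/glycine stop; fluorescence Ex 365/Em 440; AC50 from a titration from 0.6 nM upwards.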

The nature of assay [6]: Stat Signaling Pathway (AID 446; active means well fitted curve in either direction with a large enough effect, not every such curve was filed as active;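 further: ME-180 cervical cancer cells given 40 pM IL-6 alongside compound; SIE-controlled beta-lactamase reporter measured as 460/530 nm FRET emission ratio; on the % scale 0 is the no-effect control and ±100 the full control effect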). The method, boiled down:
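Overnight-plated ME-180 cells bearing a STAT Inducible Element beta-lactamase reporter; 5 h co-exposure to compound and 40 pM IL-6; values normalized to 300 pM IL-6 and 125 nM JAK inhibitor controls.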

The target in assay [7] is Glucocorticoid receptor (Homo sapiens) (UniProt P04150). Kind of assay: GR-GFP Redistribution (AID 450;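 active means compounds whose dose series gives a full or clear partial fitted curve of increased nuclear translocation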; further: potency means the concentration at half of the fitted maximal effect). The settings on record: U2OS GR-GFP nuclear translocation, laser cytometry, 2 h.
Sequence of Glucocorticoid receptor (Homo sapiens) (P04150 whole entry, looked up): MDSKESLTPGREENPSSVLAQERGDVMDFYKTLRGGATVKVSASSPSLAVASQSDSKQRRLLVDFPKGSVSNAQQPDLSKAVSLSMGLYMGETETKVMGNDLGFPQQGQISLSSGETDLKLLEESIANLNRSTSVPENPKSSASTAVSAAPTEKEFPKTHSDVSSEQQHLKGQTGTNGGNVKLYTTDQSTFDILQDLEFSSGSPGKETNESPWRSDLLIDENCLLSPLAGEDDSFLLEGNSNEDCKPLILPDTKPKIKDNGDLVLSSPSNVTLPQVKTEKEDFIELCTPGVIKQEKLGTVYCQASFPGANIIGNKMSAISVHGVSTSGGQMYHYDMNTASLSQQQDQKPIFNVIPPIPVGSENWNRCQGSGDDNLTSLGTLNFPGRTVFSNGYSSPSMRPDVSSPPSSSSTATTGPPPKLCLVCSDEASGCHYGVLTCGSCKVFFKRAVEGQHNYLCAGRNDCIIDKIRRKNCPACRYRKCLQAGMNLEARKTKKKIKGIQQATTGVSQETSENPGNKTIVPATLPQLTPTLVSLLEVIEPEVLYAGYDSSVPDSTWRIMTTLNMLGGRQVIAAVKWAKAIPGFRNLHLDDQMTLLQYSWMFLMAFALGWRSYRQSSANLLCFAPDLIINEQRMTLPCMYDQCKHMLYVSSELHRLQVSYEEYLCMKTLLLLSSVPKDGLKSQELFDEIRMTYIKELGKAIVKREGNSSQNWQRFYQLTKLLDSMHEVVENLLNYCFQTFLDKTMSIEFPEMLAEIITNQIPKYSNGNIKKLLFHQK
For assay [8] the target is unchanged. Kind of assay: GR-EFC Redistribution (AID 451; calls by dose curve; further: potency means the concentration at half of the fitted maximal effect). The settings on record: CHO-K1 GR-EFC translocation, beta-gal luminescence, 2 h. The method, boiled down:
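Translocation of GR-ED fusion to nuclear EA restores b-gal, read by luminescence after 1 h room-temperature detection. Engineered CHO-K1 biosensor cells, 1,000/well, exposed 2 h at 37 C to titrations up to 46 uM final.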

Assay [9] addresses Mitogen-activated protein kinase 10 (Mus musculus) (UniProt Q61831). Kind of assay: JNK3 AlphaScreen Assay (AID 530; active means well fitted curve in either direction with a large enough effect, not every such curve was filed as active;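 further: kinase came from lysate of stimulated human HepG2 cells; signal reports phosphorylation of biotinylated GST-cJun 1-79 at Ser73 with 10 µM ATP; on the % scale 0 is the no-effect control and ±100 the full control effect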). The essentials:
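qHTS titrations with 15 min compound pre-incubation before adding ATP (10 uM final). Read-out: AlphaScreen of Ser73-phosphorylated biotin-GST-cJun using HepG2 lysate JNK3 activated by IL-1β and TNFα.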

The target of assay [10] is 3',5'-cyclic-AMP phosphodiesterase 4B (Homo sapiens) (UniProt Q07343). Kind of assay: qHTS Assay for Inhibitors of PDE-IV (AID 607; active means well fitted activation curve with a large enough effect in the main read-out, with a control signal flat, not every such curve was filed as active; further: % of control where 0% means no effect). The essentials:
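Live HEK293 cells with a modified cyclic nucleotide-gated (CNG) channel report intracellular cAMP via membrane-potential dye fluorescence (ex 535/em 590 nm). Endogenous PDE-IV was targeted. Compounds were tested at up to 22.9 uM final; RO 20-1724 100 uM served as control.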

In assay [11] the target is Cytochrome P450 3A4 (Homo sapiens) (UniProt P08684). Kind of assay: qHTS Assay for Activators of Cytochrome P450 3A4 (AID 885). Further: nearly all actives have a fitted effect of over 65% in size. The method, boiled down: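 Using 20nM recombinant human CYP3A4 in potassium phosphate (200mM), substrate Luciferin-PPXE at 25uM, luminescent luciferin detection followed a 60-min RT NADPH reaction; data scaled to 57 uM ketoconazole.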
Sequence of Cytochrome P450 3A4 (Homo sapiens) (P08684 whole entry, looked up): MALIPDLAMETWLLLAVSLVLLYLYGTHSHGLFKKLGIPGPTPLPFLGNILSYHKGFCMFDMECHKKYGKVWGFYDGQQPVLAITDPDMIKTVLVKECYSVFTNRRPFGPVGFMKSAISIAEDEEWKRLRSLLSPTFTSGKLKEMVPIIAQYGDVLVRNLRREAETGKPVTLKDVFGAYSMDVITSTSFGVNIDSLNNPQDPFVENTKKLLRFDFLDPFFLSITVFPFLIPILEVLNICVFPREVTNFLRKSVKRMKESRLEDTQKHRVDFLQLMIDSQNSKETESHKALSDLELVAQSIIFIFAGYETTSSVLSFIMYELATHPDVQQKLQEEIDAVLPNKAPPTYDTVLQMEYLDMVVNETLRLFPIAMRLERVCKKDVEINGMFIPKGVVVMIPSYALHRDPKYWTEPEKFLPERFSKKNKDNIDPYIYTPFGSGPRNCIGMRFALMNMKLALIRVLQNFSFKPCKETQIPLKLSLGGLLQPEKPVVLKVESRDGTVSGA
Assay [12] concerns the target Cytochrome P450 1A2 (Homo sapiens) (UniProt P05177). Kind of assay: p450-cyp1a2 (AID 410; calls by dose curve; further: potency means the concentration at half of the fitted maximal effect). The essentials:
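O-Demethylation of luciferin 6' methyl ether by human CYP1A2 is monitored as luciferase luminescence. Substrate sits at Km (100uM); enzyme is 20nM. Values are scaled to 57 uM furafylline as maximal inhibition.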

Assay [13] addresses Cytochrome P450 2C9 (Homo sapiens) (UniProt P11712). Kind of assay: qHTS Assay for Inhibitors and Substrates of Cytochrome P450 2C9 (AID 883). Further: nearly all actives have a fitted effect of over 60% in size. Further: potency means the concentration at half of the fitted maximal effect. The essentials:
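Luminescent read-out of deoxyluciferin hydroxylation, normalized to 57uM sulphaphenazole (AC100). Reaction: 10nM enzyme, 100uM Luciferin-H (equal to KM), 25mM KPO4, 10 min compound preincubation, then 60 min with NADPH regeneration, both at 37C.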

In assay [14] the target is Cytochrome P450 3A4 (Homo sapiens) (UniProt P08684). Nature of the assay: qHTS Assay for Inhibitors and Substrates of Cytochrome P450 3A4 (AID 884). Further: potency means the concentration at half of the fitted maximal effect; nearly all actives have a fitted effect of over 50% in size. The method, boiled down:
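Luminescent readout of luciferin produced by CYP3A4 (20 nM) dealkylation of Luciferin-PPXE, 25 uM (its KM). NADPH-driven reaction ran 60 min at RT after 10 min compound preincubation; data scaled to 57 uM ketoconazole as 100% inhibition.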

The target of assay [15] is Cytochrome P450 2C19 (Homo sapiens) (UniProt P33261). Nature of the assay: qHTS Assay for Inhibitors and Substrates of Cytochrome P450 2C19 (AID 899). Further: potency means the concentration at half of the fitted maximal effect; nearly all actives have a fitted effect of over 60% in size. The essentials:
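Luminescence readout of luciferin formed from 10uM Luciferin-H EGE (KM level) by 5 nM CYP2C19 in 50mM KPO4. 60 min NADPH-driven reaction at 37C after 10 min compound preincubation; data scaled to 57uM ketoconazole inhibition.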

Assay [16] addresses Rap guanine nucleotide exchange factor 3 (Homo sapiens) (UniProt O95398). Nature of the assay: Counterscreen qHTS for agonist of cAMP-regulated guanine nucleotide exchange factor 3 (EPAC1) (AID 1645889). Further: nearly all actives have a fitted effect of over 40% in size. Further: potency means the concentration at half of the fitted maximal effect. On activation: % of control where 0% means no effect. The method, boiled down: as §1
Assay [17] has as its target Tumor susceptibility gene 101 protein (Homo sapiens) (UniProt Q99816). Kind of assay: qHTS Assay for Iinhibitors of HIV-1 Budding by Blocking the Interaction of PTAP/TSG101: Hit Validation (AID 651600). Further: nearly all actives have a fitted effect of over 70% in size. Further: potency means the concentration at half of the fitted maximal effect. The method, boiled down:
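Compounds are added to the Tsg101 binding domain (10 uM final) in pH 7.5 HEPES buffer. FITC-PTAP peptide follows at 50 nM final. After 20 min at r.t., polarized FITC emission is measured.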

Assay [18] in a line: NFAT Signaling Pathway (AID 444; active means well fitted curve in either direction with a large enough effect, not every such curve was filed as active;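 further: carbachol stimulus at about its EC50 of 1 µM final; on the % scale 0 is the no-effect control and ±100 the full control effect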). Conditions: Jurkat NFAT-bla M1, carbachol, beta-lactamase ratio, 5 h; at 7.69 µM (top of the series) unless noted. The essentials: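 Read-out: CCF4 FRET ratio (460 nm/530 nm) after 1 h RT dye loading, used for %activity and AC50 from titration series. Cells: Jurkat NFAT-β-lactamase/M1 line, treated with compound plus 1 uM carbachol for 5 h, 37 °C.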

Assay [19] in a line: AP1 Signaling Pathway (AID 357; active means well fitted curve in either direction with a large enough effect, not every such curve was filed as active;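 further: ME-180 reporter cells stimulated with EGF at its EC50 level; on the % scale 0 is the no-effect control and ±100 the full control effect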). Conditions: ME-180 (cervical carcinoma) AP-1-bla reporter, EGF-induced, beta-lactamase ratio, 5 h; at 7.69 µM (top of the series) unless noted. The essentials: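 A ratiometric CCF4 readout (405 nm excitation; 460 and 530 nm emission) quantified AP-1-driven beta-lactamase in ME-180 cells after 5 h with compound and EC50 EGF; AC50 values were derived for activators and inhibitors.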

Sequence of Tumor susceptibility gene 101 protein (Homo sapiens) (Q99816 whole entry, looked up, the tested form may be a part): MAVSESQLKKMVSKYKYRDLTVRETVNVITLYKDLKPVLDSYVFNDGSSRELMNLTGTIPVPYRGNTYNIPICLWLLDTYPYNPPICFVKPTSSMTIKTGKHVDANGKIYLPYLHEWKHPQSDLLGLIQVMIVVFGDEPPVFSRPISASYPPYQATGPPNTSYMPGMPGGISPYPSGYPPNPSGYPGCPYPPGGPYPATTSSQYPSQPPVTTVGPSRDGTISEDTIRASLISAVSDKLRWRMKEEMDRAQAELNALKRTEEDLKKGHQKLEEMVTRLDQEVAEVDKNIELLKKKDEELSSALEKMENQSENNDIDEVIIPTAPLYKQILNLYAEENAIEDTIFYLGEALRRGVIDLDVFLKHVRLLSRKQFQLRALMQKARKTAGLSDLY
Sequence of 3',5'-cyclic-AMP phosphodiesterase 4B (Homo sapiens) (Q07343 whole entry, looked up): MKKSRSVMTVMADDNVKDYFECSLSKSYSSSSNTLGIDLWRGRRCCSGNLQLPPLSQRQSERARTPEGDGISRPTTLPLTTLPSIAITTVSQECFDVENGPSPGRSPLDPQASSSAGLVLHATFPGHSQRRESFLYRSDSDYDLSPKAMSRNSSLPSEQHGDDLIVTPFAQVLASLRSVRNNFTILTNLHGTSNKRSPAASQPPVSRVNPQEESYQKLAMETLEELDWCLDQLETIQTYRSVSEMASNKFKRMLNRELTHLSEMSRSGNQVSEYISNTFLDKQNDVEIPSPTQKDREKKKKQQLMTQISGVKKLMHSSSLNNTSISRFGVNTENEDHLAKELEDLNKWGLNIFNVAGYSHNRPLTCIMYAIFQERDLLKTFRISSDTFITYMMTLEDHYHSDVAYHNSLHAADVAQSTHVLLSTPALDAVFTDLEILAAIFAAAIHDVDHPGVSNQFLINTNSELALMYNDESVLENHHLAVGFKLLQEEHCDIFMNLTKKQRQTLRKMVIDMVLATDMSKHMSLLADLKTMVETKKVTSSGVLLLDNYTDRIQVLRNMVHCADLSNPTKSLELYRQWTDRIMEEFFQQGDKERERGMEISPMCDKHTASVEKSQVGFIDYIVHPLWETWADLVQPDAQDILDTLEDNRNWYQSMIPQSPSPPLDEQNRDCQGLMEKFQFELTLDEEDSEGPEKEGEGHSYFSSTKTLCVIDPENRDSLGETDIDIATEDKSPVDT
Sequence of Cytochrome P450 1A2 (Homo sapiens) (P05177 whole entry, looked up): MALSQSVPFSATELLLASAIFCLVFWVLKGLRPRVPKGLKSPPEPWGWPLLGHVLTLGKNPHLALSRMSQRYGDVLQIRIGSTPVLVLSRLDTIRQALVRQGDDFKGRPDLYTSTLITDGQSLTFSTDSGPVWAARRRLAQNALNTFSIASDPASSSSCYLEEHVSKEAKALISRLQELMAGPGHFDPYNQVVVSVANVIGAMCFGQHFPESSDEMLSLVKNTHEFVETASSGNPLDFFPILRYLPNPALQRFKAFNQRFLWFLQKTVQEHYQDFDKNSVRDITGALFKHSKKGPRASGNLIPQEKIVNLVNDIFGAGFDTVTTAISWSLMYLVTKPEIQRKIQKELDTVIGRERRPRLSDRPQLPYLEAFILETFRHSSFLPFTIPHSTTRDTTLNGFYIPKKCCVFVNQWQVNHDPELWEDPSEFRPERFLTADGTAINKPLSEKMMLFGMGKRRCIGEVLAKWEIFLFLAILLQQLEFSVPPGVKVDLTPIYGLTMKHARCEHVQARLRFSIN

As to `CC(C)(C)c1ccc(-n2nc(C#N)c(Cl)cc2=O)cc1`, the Potency in [1] was 15.8 µM (active); in assay [2], 42.6 µM (active); in assay [3] it was 0.338 µM (active). Further, in [4], the Potency entry was “inactive”.

For `COc1cccc(Nc2ncc3nc(-c4cc(F)cc(F)c4)c(=O)n(CCC#N)c3n2)c1`, the Potency is above 11.4 µM in assay [5], above 9.22 µM in assay [7] and above 46 µM in [8]. Besides, the result in assay [6] and in assay [11] was inactive. Besides, the Potency result in assay [9], in assay [10], in assay [2] and in [3] was “inactive” each time.

With `COC(=O)c1cc2ccccc2n1S(=O)(=O)c1ccccc1`, the Potency result in assay [2] and in [4] was “inactive” throughout.

With `Clc1ccccc1NN(Cc1ccncc1)c1ccccc1Cl`, the Potency was 5.01 µM (active) in [12]; above 46 µM in assay [7]; 1.58 µM (active) in [13]; 0.251 µM (active) in [14]; 1.26 µM (active) in assay [15]; 16.9 µM (active) in [3]. Also, the result in [6] was inactive. The Potency entry in [10], in [2] and in assay [4] was “inactive” in each case. Besides, the activity change, positive = activation in assay [11] is -76.6% [at 11.4 µM].

In the case of `Cn1c(N)c(C(=O)COC(=O)c2cc(-c3ccco3)nc3ccccc23)c(=O)n(C)c1=O`, the Potency in [14] was 25.1 µM (active); in assay [2] it was 47.8 µM (active). The outcome in assay [11] was inactive. The Potency result in assay [3], in assay [4] and in [16] was “inactive” in each case.

For `CN1CC=C2C(C#N)=C(N)C(C#N)(C#N)C(c3ccsc3)C2C1` (stereo not drawn), the Potency entry in [2] and in assay [4] was “inactive” each time.

Regarding `Cc1cc(/C=C2\SC(=S)N(Cc3ccco3)C2=O)c(C)n1-c1cccnc1`, the figures for the Potency in assay [17] and in [3] were 25.9 µM (active) and 84.9 µM (active), respectively. Further, the Potency result in assay [2] and in assay [4] was “inactive” throughout.

Turning to `Cc1c2ccccc2nc2c(F)c(NCCO)c(F)c(F)c12`, in [17], the Potency is 8.19 µM (active). The Potency entry in assay [2], in assay [3] and in assay [4] was “inactive” in each case.

For the compound `O=c1c(/C=C(\O)c2ccccc2)nc2ccccc2n1-c1ccccc1`, the Potency in [17] was 16.3 µM (active). Moreover, the Potency entry in assay [2] and in assay [3] was “inactive” each time. In assay [4], the activity change, negative = inhibition was -1.75% [at 30.8 µM].

`COc1cccc(Nc2ncc3nc(-c4ccc(F)cc4)c(=O)n(CCC#N)c3n2)c1`: the Potency in assay [5] was above 11.4 µM; in assay [12], 3.98 µM (active); in assay [7], above 9.22 µM; in [8], above 46 µM; in [14] it was 3.16 µM (active). Moreover, the activity change, negative = inhibition in [18] was -6.29%. The compound was called inactive in assay [6] and in assay [11]. For the same compound, the Potency result in assay [9], in assay [10], in [13], in assay [2] and in assay [3] was “inactive” each time.

With `O=C(OCCN1C(=O)c2cccc3c(N4CCOCC4)ccc(c23)C1=O)c1ccc(Cl)cc1Cl`, the Potency in assay [17] was 4.61 µM (active). For the same compound, the Potency result in assay [2] and in assay [3] was “inactive” in each case. Besides, the activity change, negative = inhibition in [4] is 68.2% [at 30.8 µM].

With `Cc1ccc(CNC(=O)c2cccc3c2C(=O)c2ccc(N4CCC(C)CC4)cc2S3(=O)=O)cc1`, the Potency entry in [2] and in [3] was “inactive” each time. Further, the Potency in assay [16] was 11.2 µM (active).

With `CCOCCCNc1nc2c(C)cccn2c(=O)c1/C=C1\SC(=S)N(CC(C)C)C1=O`, the Potency result in assay [2] and in assay [4] was “inactive” each time.

For the compound `Cc1ccc(-c2nc(S(=O)(=O)c3ccc(C)cc3)c(N3CCOCC3)o2)cc1`, the Potency result in [2] and in [4] was “inactive” in each case.

In the case of `CN1C(=O)c2cccc3c(N)ccc(c23)C1=O`, the results for the Potency in assay [17] and in assay [16] were 5.8 µM (active) and 10 µM (active), respectively. Moreover, the Potency result in [2], in assay [3] and in assay [4] was “inactive” throughout.

As to `COc1cccc(/C(O)=C/c2nc3ccc(C(=O)NCCc4ccc(Cl)cc4)cc3[nH]c2=O)c1`, the Potency entry in [17], in [2], in [3] and in assay [4] was “inactive” in each case.

For `Nc1ccc2nc3c(=O)n(C4CCCCC4)c(=O)[nH]c3nc2c1`, the values for the Potency in [17] and in [16] were 6.51 µM (active) and 22.4 µM (active), respectively. For the same compound, the Potency entry in assay [2], in assay [3] and in [4] was “inactive” throughout.

As for `CN(C)c1ncc2nc(CCc3ccccc3)c(=O)n(-c3ccccc3)c2n1`, the Potency was above 11.4 µM in [5]; 0.794 µM (active) in assay [12]; above 9.22 µM in [7]; above 46 µM in [8]; 6.31 µM (active) in assay [14]. Besides, the activity change, negative = inhibition in assay [18] is 12.7%. Also, the compound was called inactive in assay [6] and in assay [11]. Also, the Potency entry in assay [9], in [2] and in assay [3] was “inactive” in each case.

Regarding `CC(=O)N1CCC2(CCCN(c3ccc(-c4ccccc4)cc3)C2)CC1`, in [5], the Potency is above 11.4 µM. In addition, the activity change, negative = inhibition was -10.1% in [19] and -24.3% in assay [18]. Further, in [6], the compound was classed as inactive. Moreover, the Potency result in assay [9], in [10], in assay [2] and in assay [3] was “inactive” in each case.
